# Measurements as given in PubChem BioAssay (NCATS).
# Inconclusive results are not listed. Where a call stands in place of a potency, no number is given. Unmarked numbers belong to inactive results. Activity calls are given as the source filed them. Calls follow the shape of the dose curve; as a rule, active = well fitted inhibition curve with a large enough effect; inconclusive = small, poorly fitted or top-dose-only effect; inactive = flat fitted curve, though single readings scatter.
# Key:
# [1] = qHTS profiling for inhibitors of Plasmodium falciparum proliferation (AID 504749); also: nearly all actives have a fitted effect of over 60% in size; settings: P. falciparum in erythrocytes, SYBR Green DNA, 72 h
# Procedure, shortened: (§1)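 In a 72 h erythrocytic culture (37 C, humidified, 5% CO2) at 2.5% hematocrit and 0.3% starting parasitemia, compounds were tested; SYBR Green I in detergent lysis buffer stained parasite DNA overnight.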
# [2] = system: 3D7; assay: as above; settings: P. falciparum in erythrocytes, SYBR Green DNA, 72 h; series mostly up to 28.7 µM
# Procedure, shortened: as §1
# [3] = system: AA1029; assay: as above; settings: P. falciparum in erythrocytes, SYBR Green DNA, 72 h; series mostly up to 28.7 µM
# Procedure, shortened: as §1
# [4] = system: AS120; assay: as above; settings: P. falciparum in erythrocytes, SYBR Green DNA, 72 h; series mostly up to 28.7 µM
# Procedure, shortened: as §1
# [5] = system: ATS189; assay: as above; settings: P. falciparum in erythrocytes, SYBR Green DNA, 72 h; series mostly up to 28.7 µM
# Procedure, shortened: as §1
# [6] = system: ATS95; assay: as above; settings: P. falciparum in erythrocytes, SYBR Green DNA, 72 h; series mostly up to 28.7 µM
# Procedure, shortened: as §1
# [7] = system: C2A; assay: as above; settings: P. falciparum in erythrocytes, SYBR Green DNA, 72 h; series mostly up to 28.7 µM
# Procedure, shortened: as §1
# [8] = system: CP185; assay: as above; settings: P. falciparum in erythrocytes, SYBR Green DNA, 72 h; series mostly up to 28.7 µM
# Procedure, shortened: as §1
# [9] = system: CP191; assay: as above; settings: P. falciparum in erythrocytes, SYBR Green DNA, 72 h; series mostly up to 28.7 µM
# Procedure, shortened: as §1
# [10] = system: CP192; assay: as above; settings: P. falciparum in erythrocytes, SYBR Green DNA, 72 h; series mostly up to 28.7 µM
# Procedure, shortened: as §1
# [11] = system: CP194; assay: as above; settings: P. falciparum in erythrocytes, SYBR Green DNA, 72 h; series mostly up to 28.7 µM
# Procedure, shortened: as §1
# [12] = system: CP201; assay: as above; settings: P. falciparum in erythrocytes, SYBR Green DNA, 72 h; series mostly up to 28.7 µM
# Procedure, shortened: as §1
# [13] = system: CP203; assay: as above; settings: P. falciparum in erythrocytes, SYBR Green DNA, 72 h; series mostly up to 28.7 µM
# Procedure, shortened: as §1
# [14] = system: CP211; assay: as above; settings: P. falciparum in erythrocytes, SYBR Green DNA, 72 h; series mostly up to 28.7 µM
# Procedure, shortened: as §1
# [15] = system: 7G8; assay: as above; settings: P. falciparum in erythrocytes, SYBR Green DNA, 72 h; series mostly up to 28.7 µM
# Procedure, shortened: as §1
# [16] = at 28.7 µM (top of the series), parasite line A
# [17] = at 28.7 µM (top of the series), parasite line B
# Potency is read from the fitted curve at half-maximal effect.
Compound,"activity, negative = inhibition [1, 16]","activity, negative = inhibition [1, 17]",Potency [2],Potency [3],Potency [4],Potency [5],Potency [6],Potency [7],Potency [8],Potency [9],Potency [10],Potency [11],Potency [12],Potency [13],Potency [14],Potency ([1]; parasite line A),Potency [15],"activity, negative = inhibition ([1]; at 12.8 µM (top of the series), parasite line A)","activity, negative = inhibition ([1]; at 12.8 µM (top of the series), parasite line B)",Potency ([1]; parasite line B)
c1ccc2cc(CC3=NCCN3)ccc2c1,3.45%,-0.535%,inactive,inactive,inactive,inactive,inactive,inactive,inactive,inactive,inactive,inactive,inactive,inactive,inactive,,,,,
CCN(CC)C(=O)/C(Cl)=C(\C)OP(=O)(OC)OC,-6.34%,3.3%,inactive,inactive,inactive,inactive,inactive,inactive,inactive,inactive,,,,,,,,,,
c1ccc(C2(N3CCCC3)CCCCC2)cc1,,,12.6 µM (active),11.2 µM (active),11.2 µM (active),inactive,,inactive,12.6 µM (active),11.2 µM (active),,,,,,12.6 µM (active),11.2 µM (active),,,
CCC(=O)O[C@@](Cc1ccccc1)(c1ccccc1)[C@@H](C)CN(C)C,,,inactive,inactive,inactive,inactive,inactive,inactive,inactive,inactive,inactive,inactive,inactive,inactive,,,,-5.92%,-0.756%,
CCCC(=O)OC(C(Cl)(Cl)Cl)P(=O)(OC)OC (stereo not drawn),-16.7%,-35.8%,,inactive,inactive,inactive,,inactive,inactive,inactive,inactive,inactive,inactive,inactive,,,,,,
O=C(NC(=O)c1c(F)cccc1F)Nc1ccc(Cl)c(Oc2ncc(C(F)(F)F)cc2Cl)c1,9.79%,-1.85%,inactive,inactive,inactive,inactive,inactive,inactive,inactive,inactive,inactive,inactive,inactive,inactive,inactive,,,,,
Clc1ccc(Cl)cc1,7.27%,,inactive,inactive,inactive,inactive,inactive,inactive,inactive,inactive,inactive,inactive,inactive,inactive,inactive,,inactive,,,
O=c1c2ccccc2[se]n1-c1ccccc1,,,,inactive,,,inactive,inactive,,,inactive,,inactive,inactive,,,8.91 µM (active),,,
F/C(COc1ccc2c(c1)[nH]c1ccccc12)=C1/CN2CCC1CC2,,,,10 µM (active),4.47 µM (active),,11.2 µM (active),,,11.2 µM (active),,,inactive,,,,5.01 µM (active),,,10 µM (active)
CNC(=O)Oc1ccccc1C(=O)Nc1ccccc1,,,inactive,,,,,inactive,inactive,,inactive,,inactive,inactive,inactive,,10 µM (active),,,11.2 µM (active)
C[C@H]1CCC[C@H](O)CCCCCc2cc(O)cc(O)c2C(=O)O1,,-17.3%,inactive,,,inactive,inactive,inactive,inactive,,inactive,,inactive,inactive,inactive,,12.6 µM (active),,,
Clc1ccccc1Cl,6.5%,,inactive,inactive,inactive,inactive,inactive,inactive,inactive,inactive,inactive,inactive,inactive,inactive,inactive,,inactive,,,
CN1CCCC(=C(c2cccs2)c2cccs2)C1,,-19.2%,inactive,,,,,inactive,,inactive,inactive,,inactive,,,,,,,
CC1CCC(C(C)C)C(OC(=O)c2ccccc2N)C1 (stereo not drawn),-17.5%,-19.4%,inactive,inactive,inactive,,,inactive,inactive,inactive,inactive,inactive,inactive,inactive,inactive,,,,,
CCCCCCCCOC(=O)c1ccccc1C(=O)OCCCCCCCC,10.9%,-23.5%,inactive,inactive,inactive,inactive,inactive,inactive,inactive,inactive,inactive,inactive,inactive,inactive,inactive,,,,,
CN1[C@@H]2CC[C@H]1CC(OC1c3ccccc3CCc3ccccc31)C2 (stereo partly drawn),,,inactive,3.55 µM (active),3.55 µM (active),,,,,2.51 µM (active),inactive,,inactive,,,3.98 µM (active),3.98 µM (active),,,
O=C1CN=C(c2ccccc2)c2cc(Cl)ccc2N1CC1CC1,-5.97%,-9.8%,,inactive,,inactive,inactive,inactive,inactive,inactive,inactive,inactive,inactive,,inactive,,,,,
